Assay outcomes (PubChem BioAssay)
Only some compounds are listed: those with a hit (about 12% of all), similar ones and a draw of the others.
SARS PLP yeast: inhibitors of SARS-CoV papain-like protease in yeast. AID 485353. S. cerevisiae expressing SARS-CoV PLpro, growth rescue. 330,000 compounds, 0.19% hits. Potency, µM (titrated, usually from 32.9 µM), for inactives: at the top dose activity, positive = growth rescue, most hits filed as activators; calls by dose curve; further: 0% is about no effect; nearly all actives have a fitted effect of over 55% in size
AMA1-RON2 inh: AMA1-RON2 (P. falciparum) interaction inhibition; AlphaScreen AMA1-biotinylated RON2 peptide binding; Potency, µM (titrated, usually from 58.2 µM), for inactives: at the top dose activity change, negative = inhibition, most hits filed as inhibitors; 360,000 compounds, 0.2% hits; AID 720542;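 further: 0% = vehicle wells and -100% = peptide control; nearly all actives have a fitted effect of over 45% in size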
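AMA1 (3D7) with his tag at 25 nM final met compounds first, then biotinylated RON2 peptide at 25 nM; detection used donor plus acceptor beads, 10 µg/mL apiece, read by AlphaScreen after 30 min at room temperature.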
Pf growth 96h: P. falciparum growth inhibition at 96 hours. AID 504834. P. falciparum luciferase reporter growth, 96 h. Potency, µM (highest dose often 28.7 µM), inactives show at the top dose activity change, negative = inhibition, hits mostly inhibitors. 320,000 compounds, 6.9% hits; further: on the % scale 0 is the no-effect control and ±100 the full control effect
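Readout is luminescence from an integrated firefly luciferase in P. falciparum. Red cells, 2% hematocrit and 0.05% parasitemia final, were cultured with compound through two parasite generations (96 hours) at 37 C, 5% CO2.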
HCV inhibitor: blocks hepatitis C virus; Huh7.5.1 HCVcc-Cre infection, luciferase reporter, 44 h; Potency, µM (titrated, usually from 41.8 µM), for inactives: at the highest dose activity change, negative = inhibition, usual class: inhibitors; 340,000 compounds, 3.4% hits; AID 651820; further: on the % scale 0 is the no-effect control and ±100 the full control effect
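Whole-lifecycle infectious HCVcc-Cre system; cells 1,000/well, compound then virus (~0.5 moi) added 4 h after plating, 44 h culture. Luciferase read 15 sec following 15 min substrate incubation, room temp.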
NS1 inh: inhibitors of influenza NS1 protein function. Potency, µM (top dose mostly 46.1 µM), inactives show top-dose activity, positive = more growth. 270,000 compounds, 0.4% hits; calls by dose curve; further: actives are rising curves; nearly all actives have a fitted effect of over 50% in size
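Recovery from NS1-induced slow growth read by OD600 in budding yeast switched to galactose assay medium (pH 6.0, -URA) at 1:100 dilution. Compound 23 nl per well; the matching strain lacking NS1 serves as control.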
Pf growth 48h: inhibits P. falciparum growth in the first generation, 48 h | P. falciparum luciferase growth in erythrocytes, 48 h | Potency, µM (top dose mostly 28.7 µM), for the others: top-dose activity change, negative = inhibition, usual class: inhibitors | 310,000 compounds, 5.9% hits; further: on the % scale 0 is the no-effect control and ±100 the full control effect
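Parasite viability was followed by luminescence of a genomically integrated firefly luciferase. Cultures held 0.1% parasitemia at 2% hematocrit (final), incubated under 5% CO2 at 37 C.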
An asterisk follows results filed as active; ? = inconclusive; . = no result given; [ ] = remark or other dose. Unless noted, the call rests on the fitted dose curve; in most records, active means well fitted curve in the direction sought with a large enough effect; inconclusive means small, poorly fitted or top-dose-only effect, or another doubt; inactive means no such curve, though single readings can be large; an effect the other way counts as inactive or inconclusive. Potency means the concentration at half of the fitted maximal effect.

SMILES	SARS PLP yeast	AMA1-RON2 inh	Pf growth 96h	HCV inhibitor	NS1 inh	Pf growth 48h
CC(C)C(=O)Nc1c(-c2ccccc2)c(=O)c2ccccc2n1C	0.7%	3.2%	18.3%	9.3%	2.2%	45.1%
O=S(=O)(c1c(F)cccc1F)N1CCN(C(=S)NCc2ccc3c(c2)OCO3)CC1	-1.6%	-3.1%	2.08µM*	-8.9%	11.3%	2.08µM*
Cc1cc(-c2ccccc2)nnc1NCCN1CCOCC1	2.8%	-4.4%	-17.8%	2.6%[8.37 µM]	-4.8%	-1.8%
Cc1ccccc1N1CCN(C2CCCN(C(=O)c3cn4cccc(C)c4n3)C2)CC1 (centres undefined)	-2.5%	-11.0%	?	11.2µM*	-22.9%	?
COc1cc(C(=O)OC(C)CN2CCCCC2)cc(OC)c1OC (centres undefined)	0.0%	-4.6%	-15.6%	1.8%	12.7%	6.1%
COc1cc(C(=O)NNC(=O)c2ccccc2Br)ccc1OCC(=O)N1CCOCC1	-0.2%	0.6%	18.1%	12.8%	.	-3.0%
Cc1[nH]nc2nc(SCC(=O)NC3CCCCC3)n(-c3ccc(Br)cc3)c(=N)c12	-2.2%	-16.6%	13.1µM*	?	6.7%	-12.6%
CCc1cccc2c(=O)c(C(=O)N3CCCCCC3)c[nH]c12	3.1%	1.7%	-6.2%	1.2%	-2.0%	3.6%
O=C1c2ccccc2C(=O)N1CCc1nc2ccccc2c(=O)n1-c1ccccn1	-5.3%	8.4%	?	18.1%	-7.2%	13.1%
Clc1ccc(C2(Cn3cncn3)OCCO2)c(Cl)c1	.	.	?	.	.	-20.8%
CCCCCCCCCCCCCCCCN	.	.	-13.0%	.	.	1.0%
COc1ccccc1CNS(=O)(=O)CCNCc1ccco1	.	-9.3%	.	21.0%	.	.
Cc1ccc(NC(=O)CSc2nnc(Cc3cccn3C)n2-c2ccc(F)cc2)c(C)c1	5.7%	-2.9%	9.28µM*	-2.3%	-8.3%	.
OC[C@@H]1CN(Cc2cccs2)C[C@H](n2cnc3c(NC4CCC4)ncnc32)O1	.	-2.7%	.	.	.	.
CCN(CC)c1ccc(CNCc2cccs2)cc1	-0.2%	?	-14.1%	?	2.7%	14.4%
Cc1ccccc1NC(=O)Cc1nc(COC(=O)c2cccc([N+](=O)[O-])c2)cs1	-1.3%	5.5%	4.15µM*	-8.0%	25.7%	-8.8%
O=C(c1ccc(Cl)cc1)N1CCN(c2ccnc3cc(Cl)ccc23)CC1	-3.3%	-7.3%	14.6%	?	-37.0%	13.1µM*
CCOc1cccc2cc(C(=O)NCc3ccc(C)cc3)c(=N)oc12	2.3%	-6.0%	-18.1%	13.8%	6.1%	-1.0%
Cc1nc2c3ccccc3nc(NNC(=O)CCC(=O)NCCN3CCN(c4ccccc4)CC3)n2n1	-10.1%	31.8%	?	1.2%	-0.2%	14.2%
COc1ccc([N+](=O)[O-])cc1NCc1ccccc1	?	12.0%	3.29µM*	6.31µM*	-14.3%	17.6%
CSC1=NC(C(Cl)(Cl)Cl)N=C(c2ccc(C)cc2)N1 (centres undefined)	-3.2%	0.3%	?	?	.	11.7µM*
Cc1ccc(NC(=O)c2sc(N)nc2-c2ccc([N+](=O)[O-])cc2)c(C)c1	0.2%	1.6%	0.0%	-24.4%	2.3%	-1.1%
O=C(c1ccc2c(c1)OCO2)C1CCCN(Cc2ccccn2)C1 (centres undefined)	0.5%	47.3%	17.8%	-0.5%	2.5%	?
CNC(C)C#Cc1c(-c2cc(OC)c(OC)c(OC)c2)noc1C (centres undefined)	12.9%	-19.2%	14.7µM*	?	23.2%	?
Cc1cc(N2CCCCC2)nc(SCc2ccc(C#N)cc2)n1	-9.2%	-5.3%	.	?	-22.6%	14.7µM*
SMILES	SARS PLP yeast	AMA1-RON2 inh	Pf growth 96h	HCV inhibitor	NS1 inh	Pf growth 48h
Cc1ccccc1NC(=O)Cc1nc(CCl)cs1	9.8%	-0.3%	?	19.0%	4.7%	?
COc1ccccc1NC(=O)CSc1nc2n[nH]c(C)c2c(=N)n1-c1ccccc1Cl	?	2.0%	5.5%	11.2µM*	23.0%	5.86µM*
Cc1ccc(C(=O)N/C(=C\c2ccc(Cl)cc2)C(=O)NCCN2CCOCC2)cc1	-3.7%	12.6%	?	-7.1%	3.7%	-4.4%
COc1cc(NC(=O)c2cc(Cl)nnc2Cl)cc(OC)c1OC	0.5%	4.7%	?	-3.0%	-0.6%	11.7µM*
O=C(c1cccc(C(F)(F)F)c1)C1CCCN(Cc2ncc[nH]2)C1 (centres undefined)	-0.1%	34.5%	?	5.2%	2.8%	-10.6%
CCCC1COC(Cn2cncn2)(c2ccc(Cl)cc2Cl)O1 (centres undefined)	-20.1%	-10.4%	10.4%	-1.7%	-120.0%	11.7µM*
N#C/C(=C/N1CCOCC1)c1ccccc1	-2.4%	0.0%	6.9%	3.16µM*	-8.0%	50.3%
CCCCc1nnc(NC(=O)C23CC4CC(CC(NC(C)=O)(C4)C2)C3)s1	-7.0%	-3.0%	-15.1%	0.3%	6.6%	-1.9%
Nc1nc2c(Br)ccc(Br)c2cc1C(=O)NCc1cccc2ccccc12	.	37.8%	.	.	.	.
Cc1ccc(S(=O)(=O)N(CC(O)CN(C)C)c2ccccc2)cc1 (centres undefined)	2.2%	22.5%	2.62µM*	0.7%	8.6%	-15.6%
Cc1ccc(NC(=O)Cc2cc(C(=O)O)c3ccccc3n2)c(C)c1	-1.6%	1.9%	?	12.6µM*	14.2%	?
Cc1nn2c(NCc3ccccn3)cc(C(C)(C)C)nc2c1-c1ccccc1	-1.6%	63.9%	2.94µM*	2.51µM*	-4.3%	4.65µM*
COc1ccc(Cl)cc1NC(=S)NC1CCCC1	9.1%	5.6%	?	-24.4%	20.2%	?
Cc1ccc(Cl)cc1NC(=S)N(CCCN1CCOCC1)Cc1ccco1	1.8%	-23.3%	?	-38.6%	-2.5%	?
CC(C)n1nnnc1SCC(=O)Nc1cccc(F)c1	3.5%	-2.7%	-2.8%	-24.6%	-7.8%	21.3%
Cc1ccc(C)c(NC(=O)Cc2nc(CCl)cs2)c1	-7.4%	-12.2%	?	-2.8%	1.7%	14.7µM*
O=C(Nc1ccc(-c2n[nH]c(=S)o2)cc1)c1ccccc1	1.8%	40.6%	10.9%	10.5%	1.2%	37.6%
